# Source: PubChem BioAssay
# HT1080NT lethal = qHTS for induction of synthetic lethality in tumor cells producing 2HG: qHTS for the HT-1080-NT fibrosarcoma cell line. HT-1080-NT fibrosarcoma viability, CellTiter-Glo ATP luminescence, 48 h. Potency, µM (series often up to 46.1 µM), without a hit: top-dose activity, negative = less viability, hits mostly cytotoxic. actives 1.6% (n = 360,000);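 note: NT is the 2HG producing partner of a matched IDH1 knockdown line; 0% = DMSO-treated cells and -100% = media-only wells without cells; nearly all actives have a fitted effect of over 55% in size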
#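 Compounds were tested in concentration-response format on HT-1080-NT cells for 48 hours at 37 degrees C. Cell viability came from CellTiter-Glo luminescence; curves were classified by r2, response magnitude and activity.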
# SW480 rerep = A quantitative high throughput screen for small molecules that induce DNA re-replication in SW480 colon adenocarcinoma cells; SW480 DNA re-replication, Hoechst DNA content imaging, 48 h; Potency, µM (series often up to 46.1 µM), without a hit: top-dose re-replication activation, hits mostly activators; actives 1.8% (n = 340,000); note: % of control where 0% means no effect; nearly all actives have a fitted effect of over 55% in size
#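 Hoechst fluorescence of nuclei (405 nm excitation, 500-530 nm emission) measured by plate-scanning imager after 48 hr compound exposure at 37 C; re-replication scored as increased number of nuclei with elevated intensity.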
# KB-V1 MDR tox = qHTS assay for MDR1-selective chemotherapeutics: Primary screen using the drug-selected MDR subline cells KB-V1; KB-V1 MDR cells viability, CellTiter-Glo, 72 h; Potency, µM (titrated, usually from 46.1 µM), usual class: cytotoxic; actives 3.4% (n = 400,000); AID 1347076, 2019; note: % is set by controls: 0 for no effect and ±100 for the full control effect; nearly all actives have a fitted effect of over 60% in size
#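 KB-V1 MDR subline cells in DMEM (phenol-red free, 10% FBS) exposed to compounds in qHTS concentration series for 72 h at 37 degrees C. Viability read by CellTiter-Glo luminescence; concentration-effect curves fitted after normalization and correction.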
# MCF10A rereplic = A quantitative high throughput screen for small molecules that induce DNA re-replication in MCF 10a normal breast cells; actives 2.9% (n = 350,000); AID 624296, 2012; Potency, µM (titrated, usually from 46.1 µM), for the others: at the top dose activity, positive = re-replication, actives largely listed as activators; MCF 10A DNA re-replication, Hoechst nuclear intensity, 48 h; note: % of control where 0% means no effect; nearly all actives have a fitted effect of over 50% in size
# HT1080 IDH1KD tx = qHTS for induction of synthetic lethality in tumor cells producing 2HG: qHTS for the HT-1080-IDH1KD cell line | HT-1080 IDH1 knockdown viability, ATP luminescence, 48 h | actives 2% (n = 360,000) | Potency, µM (titrated, usually from 46.1 µM), inactives show at the top dose activity, negative = toxicity, actives largely listed as cytotoxic;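 note: 0% = DMSO wells and -100% = cell-free medium wells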
#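 After a 2 h attachment period, IDH1KD HT-1080 cells took pin-transferred compound for 48 h at 37 °C; ATP-based luminescence after 10 min room-temperature reagent incubation reported viability.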
# KB-3-1 cytotox = qHTS assay for MDR1-selective chemotherapeutics: Primary screen using the parental adenocarcinoma cell KB-3-1. KB-3-1 viability, CellTiter-Glo ATP luminescence, 72 h. Potency, µM (titrated, usually from 46.1 µM), most hits filed as cytotoxic. actives 1.4% (n = 400,000); note: % is set by controls: 0 for no effect and ±100 for the full control effect; nearly all actives have a fitted effect of over 60% in size
#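 Cells are dispensed, compounds pinned in, plates held at 37 °C for 72 h, then CellTiter-Glo is added and luminescence read after 10 minutes. Cell line: parental KB-3-1 in phenol-red-free DMEM, 10% FBS.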
# The depositor's hits bear a star; i = inactive; ? = inconclusive; nt = no result shown; ! = a repeat was not active. Rows were chosen to be rich in hits. Some 7.9% of all compounds tested hit in one or more screens of this group. Calls come from the whole dose curve; as a rule, active = well fitted curve in the direction sought with a large enough effect; inconclusive = small, poorly fitted or top-dose-only effect, or another doubt; inactive = no such curve, though single readings can be large; an effect the other way counts as inactive or inconclusive. Potency is the fitted concentration of half-maximal effect.
SMILES,HT1080NT lethal,SW480 rerep,KB-V1 MDR tox,MCF10A rereplic,HT1080 IDH1KD tx,KB-3-1 cytotox
COc1ccccc1C(=O)NCCC(=O)N(C)CC(=O)Nc1c(Cl)cccc1Cl,1%,-72%,i,2%,-1%,i
CSc1ccc(-c2nc3cnccn3c2Nc2ccc3c(c2)OCO3)cc1,?,7%,23µM*,5.8µM*,?,?
COc1ccc(C2Oc3ccccc3C3=C2C(c2cccs2)n2ncnc2N3)cc1 (configuration not stated),?,?,5.8µM*,?,8.2µM*,5.8µM*
CCN(CC)CCCN(C(=O)c1ccc(OC)cc1)c1nc(-c2ccc(OC)cc2)cs1,23µM*,?,i,?,15µM*,?
CCOC(=O)c1c(C=O)c(C)n(Cc2ccc(Cl)cc2)c1C,1%,1%,3.7µM*,12µM*,-13%,i
CCN(CC(=O)Nc1ccc(N2CCOCC2)cc1)C(=O)c1ccc(C#N)cc1,18%,-3%,i,-3%,13%,i
Oc1c(C(Nc2ccccn2)c2cccnc2)cc(Cl)c2cccnc12 (configuration not stated),?,6.5µM*,i,23µM*,?,?
CCOC(=O)Cc1csc(SCC(=O)N2CCN(c3ccc(OC)cc3)CC2)n1,-5%,-4%,21µM*,5%,8%,i
C=CC[C@@H](CC(=O)N(CCO)Cc1ccccc1)C(=O)N[C@H](COC(=O)[C@@H](CC=C)CC(=O)OC(C)(C)C)Cc1c[nH]c2ccccc12,-26%,8%,i,10µM*,-25%,i
COc1cc(C2C3=C(COC3=O)Oc3cc4c(cc32)OCO4)cc(OC)c1OC (configuration not stated),0.1µM*,0.13µM*,0.1µM*!,0.23µM*,?,0.58µM*
S=C(NCc1ccco1)N1CCN(c2nc(-c3ccc(Cl)cc3)cs2)CC1,?,4%,i,11%,?,?
Clc1ccc(-c2ccc(/C=N/Nc3cc(N4CCOCC4)nc(N4CCOCC4)n3)o2)cc1,?,13µM*,?,?,?,?
FC(F)(F)c1nnc(-c2ccccc2)nc1Oc1ccc(Cl)cc1Cl,-5%,-4%,i,3.3µM*,3%,i
Clc1ccc2nnnc(-c3ccccc3)c2c1,?,?,10µM*,3.3µM*,?,2.6µM*
c1ccc(NC2=Nc3cccc4cccc2c34)cc1,-7%,-3%,i,-39%,-9%,i
CC(C)OC(=O)c1c(F)c(F)c(N2CCOCC2)c(F)c1F,16%,1%,i,3.3µM*,?,i
CC1(C(=O)Nc2cccc3cccnc23)CCN1Cc1cccc2c1OCO2 (configuration not stated),6.5µM*,nt,?,nt,?,?
CC(=O)c1cccc(NC(=O)CSc2n[nH]c(-c3ccncc3)n2)c1,8%,-17%,i,?,14%,i
CC1C(=O)N(Cc2ccc([N+](=O)[O-])cc2)c2ccccc2N1C(=O)c1c(F)cccc1F (configuration not stated),-19%,-1%,i,14%,-29%,i
COc1cccc(C2CC(=O)Nc3cc(C)c(C)cc32)c1 (configuration not stated),?,nt,21µM*,nt,-25%,?
Cc1ccc(CSc2oc(-c3ccco3)nc2S(=O)(=O)c2ccc(Br)cc2)cc1,nt,nt,i,nt,nt,i
O=C1/C(=C/c2ccc(C(=O)O)cc2)CCC/C1=C\c1ccc(C(=O)O)cc1,2%,-11%,i,5%,6%,i
CN(C)S(=O)(=O)N1CCC(Oc2cccc(C(=O)NC3CCCCCC3)c2)CC1,?,6%,1.3µM*,?,-15%,i
Cc1ccnc(NC(=O)CC(c2ccccc2)c2ccccc2)n1,3%,-27%,i,?,0%,i
NCCCC[C@H]1CNC(=S)N1CC1CCCCC1,-2%,-3%,i,2%,9%,i
SMILES,HT1080NT lethal,SW480 rerep,KB-V1 MDR tox,MCF10A rereplic,HT1080 IDH1KD tx,KB-3-1 cytotox
COc1ccc(/C=N/NC(=O)c2ccc(OC)c(OC)c2)cc1COc1c(F)c(F)c(F)c(F)c1F,-3%,-5%,i,6%,?,i
CC(=O)OCC(=O)[C@@]1(O)CC[C@H]2[C@@H]3CCC4=CC(=O)C=C[C@]4(C)[C@@]3(Cl)[C@@H](Cl)C[C@@]21C,?,-15%,i,-32%,34%,i
C=CCNC(=S)Nc1ccc2nc(C)c(C)nc2c1,3%,-20%,i,-1%,5%,i
CCOc1cc(C#N)c(NC(=O)c2ccc(OC)c(S(=O)(=O)N3CCCC3)c2)cc1OCC,nt,nt,i,nt,nt,i
C[n+]1ccc(/C=C/c2ccc(C=S)cc2)c2ccccc21,nt,nt,i,nt,nt,?
N#Cc1ccccc1NC(=O)CNc1ccccc1N1CCCCC1,?,0%,21µM*,?,?,i
COc1ccc(OC)c(N2CC(O)=C(c3nc4ccccc4s3)C2=N)c1,-11%,2%,i,16%,-17%,i
O=C(Nc1ccc(Cl)c(Cl)c1)C1=Cc2ccccc2OC1,?,3%,i,21µM*,?,i
COc1ccc(NS(=O)(=O)c2cc(NC(=O)C3CC3)ccc2N2CCCCC2)cc1,-21%,?,?,?,?,?
Cc1ccc(C2=N/C(=C\c3ccc(F)cc3)C(=O)N2)cc1,-1%,15µM*,i,?,-7%,i
O=C(NC(=S)NNC(=O)c1cccs1)c1ccccc1,?,-1%,i,11%,?,?
OCCNc1nc(NCCC2=CCCCC2)nc(N2CCOCC2)n1,-1%,-1%,i,-3%,-13%,i
Cc1cccn2c(=O)c3cc(C(=O)NC4CCCC4)n(C)c3nc12,?,4.6µM*,i,13µM*,?,10µM*
Cc1cc(OCCCN2CCC(C(O)(c3ccccc3)c3ccccc3)CC2)ccc1Br,16µM*,nt,21µM*,nt,?,?
O=c1[nH]c(=O)n(CCOc2ccc(Cl)cc2)cc1Br,-8%,-3%,i,-1%,-9%,i
